# m5-HT2A agonist: mouse Htr2a agonists via beta-arrestin recruitment, primary screen, cell-based, luminescence. 5-hydroxytryptamine receptor 2A (Mus musculus), P35363. CHO-K1 mHTR2A beta-arrestin complementation; percent of 30 µM serotonin response. activation, % at 7.6 µM. actives 0.66% (n = 360,000);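 active = activation above a run cutoff, the mean activation of all tested compounds plus 3 SD, cut at about 14% in these data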
# HGIII-sPLA2 inh: human group III sPLA2 inhibitors, primary screen, biochemical, QFRET, BODIPY PC-A2 liposome substrate | Group 3 secretory phospholipase A2 (Homo sapiens), Q9NZ20 | QFRET BODIPY PC-A2 liposome hydrolysis, fluorescence | inhibition, % at 12.2 µM | actives 0.56% (n = 370,000) | AID 743126, 2013;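 active = inhibition above mean plus 3 SD of compounds lying within the high and low control bounds, cut at about 19% in these data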
# Target sequence (Q9NZ20 whole entry, looked up): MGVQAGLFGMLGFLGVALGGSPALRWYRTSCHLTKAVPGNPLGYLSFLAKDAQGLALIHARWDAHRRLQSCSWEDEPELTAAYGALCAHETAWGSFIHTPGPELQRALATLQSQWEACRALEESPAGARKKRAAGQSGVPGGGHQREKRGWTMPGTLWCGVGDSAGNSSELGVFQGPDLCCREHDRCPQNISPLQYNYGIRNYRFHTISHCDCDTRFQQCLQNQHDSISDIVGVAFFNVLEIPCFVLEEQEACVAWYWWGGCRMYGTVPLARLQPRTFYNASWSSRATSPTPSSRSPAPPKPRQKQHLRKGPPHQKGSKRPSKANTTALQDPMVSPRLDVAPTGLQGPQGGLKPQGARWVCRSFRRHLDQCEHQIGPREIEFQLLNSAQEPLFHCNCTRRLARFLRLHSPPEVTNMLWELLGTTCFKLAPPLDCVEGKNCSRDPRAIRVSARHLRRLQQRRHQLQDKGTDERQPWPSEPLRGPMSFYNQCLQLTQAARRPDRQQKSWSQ
# MOR-DOR ag: agonists of OPRM1-OPRD1 heterodimerization, primary screen, cell-based, luminescence. AID 504326, 2011. activation, % at 9.3 µM. actives 0.3% (n = 340,000). cells; in the data active = activation above about 18%
# HTR5A ag: HTR5A agonists in luminescence cell assay, primary screen, counter-screen for OPRM1-OPRD1 heterodimer agonist project, full-deck HTS; cell-based; 5-hydroxytryptamine receptor 5A (Homo sapiens), P47898; AID 504692, 2011; activation, % at 9.3 µM; actives 0.61% (n = 340,000); in the data active = activation mostly above about 9.5%, no sharp cut-off; inactive = mostly below about 7.6%
# MOR-DOR inv ag: inverse agonists of MOR-DOR heterodimerization, primary screen, cell-based, luminescence. Mu-type opioid receptor (Homo sapiens) + Delta-type opioid receptor (Homo sapiens), …. cell-based MOR-DOR heterodimer luminescence, inverse agonism. inhibition, % at 9.3 µM. actives 0.21% (n = 340,000). AID 504357, 2011; in the data active = inhibition above about 22%, passing the limit was not always enough
# HTR5A inv ag: HTR5A inverse agonists in luminescence cell assay, primary screen, counter-screen for OPRM1-OPRD1 heterodimer inverse agonist project, full-deck HTS | AID 504634, 2011 | 5-hydroxytryptamine receptor 5A (Homo sapiens), P47898 | actives 0.083% (n = 340,000) | inhibition, % at 9.3 µM | HTR5A cell line, inverse agonism; in the data active = inhibition mostly above about 23%, no sharp cut-off; inactive = mostly below about 18%
# sPLA2 confirm: human group III sPLA2 inhibitors, confirmation, biochemical, QFRET, triplicate; shares compounds with HGIII-sPLA2 inh; inhibition, % at 12.2 µM; recombinant hGIII-sPLA2, BODIPY PC-A2 QFRET fluorescence; actives 34% (n = 2,000);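 active = mean inhibition across triplicates above the hit cutoff set in the earlier primary screen, cut at about 19% in these data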
# BODIPY interf: 535nm fluorescence optical interference, confirmation, artefact control for HGIII-sPLA2 inhibitor project, biochemical, QFRET. shares compounds with HGIII-sPLA2 inh. BODIPY FL product fluorescence interference. inhibition, % at 12.2 µM. actives 8.5% (n = 2,000);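 active = average inhibition above the solvent-only control mean plus 3 SD, cut at about 6% in these data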
# 535nm interf DR: 535nm fluorescence optical interference, dose response, artefact control for HGIII-sPLA2 inhibitor project, biochemical, QFRET; 240 tested, under 10 active; IC50, µM; shares compounds with HGIII-sPLA2 inh; BODIPY FL product fluorescence interference, cell-free;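 active = IC50 at or below 10 µM; inactive = IC50 above 10 µM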
# A number is an active result; . = inactive; / = not tested or not shown. Sampled rows, rich in hits. Any-hit rate of the full collection: about 2.2%.
SMILES,m5-HT2A agonist,HGIII-sPLA2 inh,MOR-DOR ag,HTR5A ag,MOR-DOR inv ag,HTR5A inv ag,sPLA2 confirm,BODIPY interf,others
O=C(NNC(=S)NC1CCCCC1)c1ccccc1O,.,44,.,.,.,.,44,.,535nm interf DR=.
Cn1c(=O)n(C)c2cc(C(=O)O)ccc21,.,.,.,.,.,.,/,/,
Cc1cc(NS(=O)(=O)c2ccc(N3C(=O)C4C5C=CC(C5)C4C3=O)cc2)nc(C)n1 (stereo not given),.,21,.,.,.,.,.,.,
CCOC(=O)CC(=O)CSc1nc(-c2ccc3c(c2)OCO3)cc(C(F)(F)F)c1C#N,.,/,.,.,.,.,/,/,
O=C(COC(=O)/C=C/c1cccc(Cl)c1)NCCC1=CCCCC1,.,.,.,.,.,.,/,/,
Cc1onc(-c2ccccc2)c1C(=O)NNC(=S)NC(=O)/C=C/c1ccccc1,.,.,.,.,.,.,/,/,
Cc1cnc(C)c(Nc2nc(C(N)Cc3ccc(F)cc3)cs2)n1 (stereo not given),.,.,/,/,/,/,/,/,
O=C(CCN1C(=O)/C(=C/c2ccc(Cl)cc2)SC1=S)NC1C=CS(=O)(=O)C1 (stereo not given),.,.,.,.,.,.,/,/,
CCCCN(C)S(=O)(=O)c1ccc2[nH]c(=O)oc2c1,/,.,/,/,/,/,/,/,
O=C(NN1CCOCC1)c1cccc2ccccc12,.,20.5,.,.,.,.,.,.,
Cc1ccc(Cl)c2sc(N3CCN(C(=O)c4ccco4)CC3)nc12,.,.,.,.,.,.,/,/,
Cc1nn(C)cc1-c1n[nH]c(=S)n1-c1ccc(F)cc1,.,29,.,.,.,.,.,.,
COc1cccc(C(=O)Oc2cc3c4c(c2)C(C)=CC(C)(C)N4C(=O)C3=O)c1,.,32,.,.,.,.,53,.,535nm interf DR=.
CCn1c(-c2cccs2)nc2ccccc21,.,.,.,.,.,.,/,/,
O=C(O)c1ccccc1C(=O)Nc1ccc(S(=O)(=O)NC2CCCCC2)cc1,.,20,.,.,.,.,.,.,
COc1ccccc1/C=C/C=N/NC(=O)c1ccccn1,.,20,.,.,.,.,.,.,
COc1cc2c3c(c1)C(C)CC(C)(C)N3C(=O)C2=O (stereo not given),.,24,.,.,.,.,.,.,
CC1CN(Cc2ccccc2Cl)CC(C)O1 (stereo not given),.,19,.,.,.,.,.,.,
O=C(OCc1nc2ccccc2s1)c1cc2ccccc2oc1=O,/,22,/,/,/,/,.,.,
O=C1N2Cc3ccccc3C2CS(=O)(=O)N1Cc1ccccc1 (stereo not given),/,.,/,/,/,/,/,/,
CCC[C@H]1[C@@H](N(C)CC2CCCCC2)CC[C@@]23CCCN2C(=O)CCC[C@@H]13,/,.,/,/,/,/,/,/,
Cc1ccn(C(=O)c2ccc(NC(=O)CC(C)C)cc2)n1,.,19.3,.,.,.,.,.,.,
CC(C)(C)NC(=S)NCCc1ccccc1,.,20,.,.,.,.,24,.,
Oc1ccc(/C=N/N(Cc2ccccc2)c2ccccc2)c(O)c1O,.,20,.,.,.,.,30,7.4,
CCC(C)c1ccccc1OCCOCCN1CCCC1 (stereo not given),.,20,.,.,.,.,.,.,
COc1ccc(-n2cnc3c(N)nc(N)nc32)cc1,.,20,.,.,.,.,.,.,
CC(C)n1nnnc1C1(C)CSCC(=O)N1Cc1cccc(F)c1 (stereo not given),/,.,/,/,/,/,/,/,
